According to PubChem BioAssay AID651937 (The Scripps Research Institute Molecular Screening Center, 2012):
The other results are listed elsewhere or left out. Active and inactive are the calls of the source. Rule as the data show it: active = IC50 below about 9 µM; inactive = the rest.

Experiment: compound binding to PGV04 antibody – biochemical, TR-FRET, distinct HIV envelope site, counter-screen for PG9 antibody binder project, dose response (AID 651937)
Settings: TR-FRET binding to control antibody PGV04

| SMILES | IC50 |
| --- | --- |
| O=C(Nc1nnc(-c2ccccc2F)s1)c1ccccc1F | 14.3 µM (inactive) |
| O=C(Oc1ccccc1)Oc1ccc2c(c1)oc(=O)c1ccccc12 | 2.5 µM (active) |
| Cc1cccc(Nc2nc3c(S(=O)(=O)c4ccccc4)nnn3c3ccccc23)c1C | 2.86 µM (active) |
| S=c1[nH]c2ccccc2c2ccccc12 | 36.4 µM (inactive) |
| COc1ccc(-c2c(C)nn3c(N4CCC(C(=O)N5CCCCC5)CC4)cc(C)nc23)cc1OC | 56.5 µM (inactive) |
| CC1(C)Cc2ccccc2-c2[nH]c(=S)[nH]c(=O)c21 | 38.1 µM (inactive) |
| COC(=O)C1=C(C)N(Cc2ccccc2C(F)(F)F)C(=NCc2ccc(OC)cc2)NC1c1cccc(C(F)(F)F)c1 (configuration not stated) | > 67 µM (inactive) |
